Targets with a hit are over-represented here; the source holds about 8,800 in all. About 0.5% of all pairs of compound and target were hits.
Compound: COc1cc2ncnc(Nc3ccc(F)c(Cl)c3)c2cc1OCCCN1CCOCC1 [gefitinib]
Experiment: log2 fold change, soluble protein after heating vs DMSO (PISA); higher = thermal stabilisation; K562 lysate, 10 uM; active = over 0.2 and 3.5 SD of the protein, either way, in both replicates (recomputed)
Summary of the method: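 Pellets of K562 cells were dounce-homogenised in PBS pH 7.4 with 1 mM MgCl2, and the crude extract was held at 1 mg/mL protein for a 30 min treatment with 10 μM compound. Aliquots were heated for 3 min over 48°C-58°C and pooled before NP-40 was added to 0.5% at 4°C. The supernatant from 21,000xg for 90 min was quantified by TMTpro 16plex LC-MS/MS with channel sums equalised. Values are reported from duplicates as log-two fold change in thermal stability relative to solvent controls.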

Sequence of UniProt Q13042 (Q13042 whole entry, looked up): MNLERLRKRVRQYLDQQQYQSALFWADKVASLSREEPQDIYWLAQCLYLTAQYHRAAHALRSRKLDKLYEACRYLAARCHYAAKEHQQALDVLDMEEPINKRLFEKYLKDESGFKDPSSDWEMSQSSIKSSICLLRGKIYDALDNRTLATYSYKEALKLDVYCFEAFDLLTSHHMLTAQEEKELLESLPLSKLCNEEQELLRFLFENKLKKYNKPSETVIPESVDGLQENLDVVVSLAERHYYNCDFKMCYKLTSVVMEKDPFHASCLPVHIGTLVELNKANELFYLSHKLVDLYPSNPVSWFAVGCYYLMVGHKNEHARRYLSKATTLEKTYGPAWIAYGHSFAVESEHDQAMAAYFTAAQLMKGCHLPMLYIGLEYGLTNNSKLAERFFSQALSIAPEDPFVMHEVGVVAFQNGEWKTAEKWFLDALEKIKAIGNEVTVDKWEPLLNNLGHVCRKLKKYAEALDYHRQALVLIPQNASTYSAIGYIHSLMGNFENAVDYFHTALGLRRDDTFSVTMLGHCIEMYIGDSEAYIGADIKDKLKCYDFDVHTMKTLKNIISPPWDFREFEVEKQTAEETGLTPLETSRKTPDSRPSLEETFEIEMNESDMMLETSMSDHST
Sequence of UniProt Q96RR4 (Q96RR4 whole entry, looked up): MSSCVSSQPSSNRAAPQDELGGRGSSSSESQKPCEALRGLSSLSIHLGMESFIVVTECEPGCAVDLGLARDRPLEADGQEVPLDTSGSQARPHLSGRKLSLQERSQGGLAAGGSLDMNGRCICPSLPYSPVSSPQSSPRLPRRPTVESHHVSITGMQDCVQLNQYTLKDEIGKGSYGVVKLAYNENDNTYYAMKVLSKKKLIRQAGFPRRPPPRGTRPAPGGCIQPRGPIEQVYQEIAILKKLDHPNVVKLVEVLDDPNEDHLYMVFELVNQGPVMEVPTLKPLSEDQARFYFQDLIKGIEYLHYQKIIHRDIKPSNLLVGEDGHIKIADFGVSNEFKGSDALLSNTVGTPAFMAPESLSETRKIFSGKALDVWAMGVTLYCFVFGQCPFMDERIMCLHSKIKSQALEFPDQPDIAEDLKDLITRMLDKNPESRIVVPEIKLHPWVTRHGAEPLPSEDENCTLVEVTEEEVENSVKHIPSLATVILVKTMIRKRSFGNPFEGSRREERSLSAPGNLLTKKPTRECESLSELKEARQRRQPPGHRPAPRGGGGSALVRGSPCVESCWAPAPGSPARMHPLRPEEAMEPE
Sequence of UniProt Q8TAP6 (Q8TAP6 whole entry, looked up): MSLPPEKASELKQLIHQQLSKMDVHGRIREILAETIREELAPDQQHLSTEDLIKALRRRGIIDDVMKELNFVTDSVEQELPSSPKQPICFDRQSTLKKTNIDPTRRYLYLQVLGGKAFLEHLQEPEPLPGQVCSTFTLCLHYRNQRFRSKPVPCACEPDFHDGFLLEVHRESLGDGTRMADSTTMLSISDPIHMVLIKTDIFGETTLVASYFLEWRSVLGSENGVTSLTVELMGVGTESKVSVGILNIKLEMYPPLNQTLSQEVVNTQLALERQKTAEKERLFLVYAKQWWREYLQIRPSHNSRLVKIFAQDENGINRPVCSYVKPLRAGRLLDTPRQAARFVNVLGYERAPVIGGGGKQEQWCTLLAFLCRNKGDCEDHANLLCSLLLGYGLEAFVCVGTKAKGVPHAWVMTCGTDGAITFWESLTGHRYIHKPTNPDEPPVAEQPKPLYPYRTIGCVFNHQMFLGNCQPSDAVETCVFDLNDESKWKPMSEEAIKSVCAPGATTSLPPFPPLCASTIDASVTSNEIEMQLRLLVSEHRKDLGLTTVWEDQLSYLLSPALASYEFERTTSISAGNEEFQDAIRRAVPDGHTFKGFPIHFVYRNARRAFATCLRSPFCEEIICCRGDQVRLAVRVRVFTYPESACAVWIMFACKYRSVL
Sequence of UniProt Q5T9A4 (Q5T9A4 whole entry, looked up): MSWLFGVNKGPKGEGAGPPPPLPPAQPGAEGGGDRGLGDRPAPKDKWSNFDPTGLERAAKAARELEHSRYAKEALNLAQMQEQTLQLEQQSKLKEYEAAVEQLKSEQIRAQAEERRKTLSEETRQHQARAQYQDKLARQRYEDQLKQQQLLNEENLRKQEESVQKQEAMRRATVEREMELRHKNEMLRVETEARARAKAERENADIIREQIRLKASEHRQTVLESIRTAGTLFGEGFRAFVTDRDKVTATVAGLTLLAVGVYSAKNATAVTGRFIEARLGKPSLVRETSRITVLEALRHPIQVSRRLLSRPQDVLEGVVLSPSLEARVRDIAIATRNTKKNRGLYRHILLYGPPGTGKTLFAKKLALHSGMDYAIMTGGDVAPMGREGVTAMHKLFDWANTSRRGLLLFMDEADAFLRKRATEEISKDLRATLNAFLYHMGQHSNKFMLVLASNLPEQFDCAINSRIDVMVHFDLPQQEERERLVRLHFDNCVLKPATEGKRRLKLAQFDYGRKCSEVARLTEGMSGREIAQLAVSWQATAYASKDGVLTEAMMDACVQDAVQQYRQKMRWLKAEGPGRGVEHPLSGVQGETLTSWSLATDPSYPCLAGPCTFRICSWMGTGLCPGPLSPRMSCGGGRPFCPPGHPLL
Sequence of UniProt O75794 (O75794 whole entry, looked up): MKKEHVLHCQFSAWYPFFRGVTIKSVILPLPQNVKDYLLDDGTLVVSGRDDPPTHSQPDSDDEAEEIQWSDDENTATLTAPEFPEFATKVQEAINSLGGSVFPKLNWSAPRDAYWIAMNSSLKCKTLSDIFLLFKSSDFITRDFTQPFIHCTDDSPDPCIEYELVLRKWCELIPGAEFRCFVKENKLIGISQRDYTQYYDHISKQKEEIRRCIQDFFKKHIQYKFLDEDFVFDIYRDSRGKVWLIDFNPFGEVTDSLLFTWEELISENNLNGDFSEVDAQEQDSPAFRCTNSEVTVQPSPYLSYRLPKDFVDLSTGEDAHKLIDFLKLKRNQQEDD
Sequence of UniProt Q13555 (Q13555 whole entry, looked up): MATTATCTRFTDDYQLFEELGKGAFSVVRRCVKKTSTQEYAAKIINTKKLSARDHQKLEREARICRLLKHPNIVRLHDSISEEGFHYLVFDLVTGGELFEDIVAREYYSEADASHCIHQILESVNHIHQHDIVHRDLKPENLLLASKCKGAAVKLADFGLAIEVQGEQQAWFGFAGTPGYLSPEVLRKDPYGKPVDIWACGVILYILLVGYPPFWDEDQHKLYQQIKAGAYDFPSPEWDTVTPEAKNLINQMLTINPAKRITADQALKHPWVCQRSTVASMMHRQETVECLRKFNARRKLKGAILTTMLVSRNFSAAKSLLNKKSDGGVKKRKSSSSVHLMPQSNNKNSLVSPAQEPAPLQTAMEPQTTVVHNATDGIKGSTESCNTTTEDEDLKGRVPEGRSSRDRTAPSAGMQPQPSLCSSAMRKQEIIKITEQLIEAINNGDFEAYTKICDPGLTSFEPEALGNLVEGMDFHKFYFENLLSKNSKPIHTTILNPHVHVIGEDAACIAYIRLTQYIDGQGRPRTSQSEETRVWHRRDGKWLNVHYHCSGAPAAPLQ
Sequence of UniProt Q86WR0 (Q86WR0 whole entry, looked up): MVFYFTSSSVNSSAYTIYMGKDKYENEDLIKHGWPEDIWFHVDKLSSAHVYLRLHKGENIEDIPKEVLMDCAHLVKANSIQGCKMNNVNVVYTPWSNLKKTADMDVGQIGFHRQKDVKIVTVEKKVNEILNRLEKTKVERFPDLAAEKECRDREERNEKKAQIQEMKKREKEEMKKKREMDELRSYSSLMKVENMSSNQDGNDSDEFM
Sequence of UniProt O95352 (O95352 whole entry, looked up): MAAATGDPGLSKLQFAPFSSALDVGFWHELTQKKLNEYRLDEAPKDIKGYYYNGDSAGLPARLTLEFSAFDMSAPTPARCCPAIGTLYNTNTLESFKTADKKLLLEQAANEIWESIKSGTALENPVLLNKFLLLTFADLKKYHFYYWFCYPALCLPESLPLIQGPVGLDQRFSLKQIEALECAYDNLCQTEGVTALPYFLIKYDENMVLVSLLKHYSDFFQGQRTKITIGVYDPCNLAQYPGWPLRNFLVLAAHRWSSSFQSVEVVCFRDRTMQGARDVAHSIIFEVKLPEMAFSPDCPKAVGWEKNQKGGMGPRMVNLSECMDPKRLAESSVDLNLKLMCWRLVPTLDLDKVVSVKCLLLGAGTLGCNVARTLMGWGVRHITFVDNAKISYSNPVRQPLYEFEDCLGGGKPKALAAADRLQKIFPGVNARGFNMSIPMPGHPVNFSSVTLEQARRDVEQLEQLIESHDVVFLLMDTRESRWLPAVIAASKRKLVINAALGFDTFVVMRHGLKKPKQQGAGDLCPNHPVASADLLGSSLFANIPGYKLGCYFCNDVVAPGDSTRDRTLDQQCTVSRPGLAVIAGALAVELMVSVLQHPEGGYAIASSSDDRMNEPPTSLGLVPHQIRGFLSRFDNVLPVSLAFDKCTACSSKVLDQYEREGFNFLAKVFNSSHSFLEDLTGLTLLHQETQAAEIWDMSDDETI
Sequence of UniProt Q96A33 (Q96A33 whole entry, looked up): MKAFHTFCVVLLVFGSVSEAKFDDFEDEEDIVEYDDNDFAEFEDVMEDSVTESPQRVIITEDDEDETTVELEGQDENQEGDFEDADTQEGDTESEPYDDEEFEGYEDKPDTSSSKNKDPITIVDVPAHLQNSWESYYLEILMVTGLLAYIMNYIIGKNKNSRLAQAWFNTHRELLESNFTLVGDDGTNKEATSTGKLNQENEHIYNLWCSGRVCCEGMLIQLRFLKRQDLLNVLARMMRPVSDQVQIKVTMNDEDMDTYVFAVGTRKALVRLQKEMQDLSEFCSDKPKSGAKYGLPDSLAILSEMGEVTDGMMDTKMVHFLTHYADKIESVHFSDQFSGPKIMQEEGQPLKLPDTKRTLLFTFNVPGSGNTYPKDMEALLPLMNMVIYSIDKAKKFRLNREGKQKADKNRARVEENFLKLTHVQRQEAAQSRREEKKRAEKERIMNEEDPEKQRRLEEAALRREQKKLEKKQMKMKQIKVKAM

log2 fold change, inactive:
CARD9 (UniProt Q9H257) -0.021
ATG13 isoform 2 (UniProt O75143) -0.013
CCDC25 (UniProt Q86WR0) 0.01
CCPG1 isoform 5 (UniProt Q9ULG6) -0.061
BRAF (UniProt P15056) 0.045
CALB2 (UniProt P22676) 0.112
CES2 isoform 4 (UniProt O00748) -0.061
CCDC47 (UniProt Q96A33) -0.011
CCNB2 (UniProt O95067) 0.084
ATP2B4 (UniProt P23634) 0.023
CDKN1C (UniProt P49918) -0.136
ATAD3B (UniProt Q5T9A4) -0.001
CEP76 (UniProt Q8TAP6) 0.001
CDK13 (UniProt Q14004) 0.007
C2CD5 isoform 3 (UniProt Q86YS7) 0.054
CDAN1 (UniProt Q8IWY9) -0.012
ATRIP (UniProt Q8WXE1) 0.026
CAMK2G isoform 8 (UniProt Q13555) -0.013
CDC16 (UniProt Q13042) 0.017
CDC7 (UniProt O00311) -0.036
BNIP1 (UniProt Q12981) -0.018
CAD (UniProt P27708) -0.032
CFDP1 (UniProt Q9UEE9) -0.005
C15orf41 (UniProt Q9Y2V0) 0.006
CDC123 (UniProt O75794) -0.001
BMS1 (UniProt Q14692) -0.042
CCNA2 (UniProt P20248) 0.019
ATE1 isoform 2 (UniProt O95260) -0.038
BPHL (UniProt Q86WA6) 0.009
ATR (UniProt Q13535) 0.052
BORCS5 (UniProt Q969J3) -0.079
CCNYL1 (UniProt Q8N7R7) 0.101
CBFA2T3 (UniProt O75081) 0.018
ATG7 (UniProt O95352) 0.019
CAMKK2 (UniProt Q96RR4) 0.021
C19orf54 (UniProt Q5BKX5) 0.08
ATXN2 (UniProt Q99700) 0.006
CASP3 (UniProt P42574) -0.001
CAMKK1 isoform 2 (UniProt Q8N5S9) 0.03

Reference: the supplement of paper PMC10849652
